# Results published in PubChem BioAssay (NCATS).
# Records with an inconclusive call do not appear. A call without a number means that no potency is given here. Calls of active or inactive are those of the source. The call rests on the fitted dose curve; in most records, active means well fitted cell-killing curve with a large enough effect; inconclusive means small, poorly fitted or top-dose-only effect; inactive means flat fitted curve, though single readings scatter.
# Experiments:
# [1] = Cell Viability - LYMP2-011 (AID 969); further: nearly all actives have a fitted effect of over 60% in size; further: potency means the concentration at half of the fitted maximal effect
# Procedure, shortened: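 Cells seeded at 2500 per well rest 5 hr before compound addition, then incubate 24 hr at 37 C. CellTiter-Glo reagent is added for 30 min at room temperature before luminescence detection.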
# [2] = Cell Viability - LYMP2-013 (AID 970); further: nearly all actives have a fitted effect of over 55% in size; further: potency means the concentration at half of the fitted maximal effect
# Procedure, shortened: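 In complete culture medium, human lymphoblastoid cells were dosed for 24 hr at 37 C, with tetraoctylammonium bromide (6.4pM to 92 uM) as positive control. Viability reflects luciferase-based ATP signal; AC50 derived from concentration-response curves.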
# [3] = Cell Viability - LYMP2-015 (AID 971); further: nearly all actives have a fitted effect of over 55% in size; further: potency means the concentration at half of the fitted maximal effect
# Procedure, shortened: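 AC50 values reflect Hill-model fits of ATP-based luminescence (CellTiter-Glo) from a human lymphoblastoid line, 2500 cells/well, treated 24 hr at 37 C.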
# [4] = Cell Viability - LYMP2-017 (AID 972); further: nearly all actives have a fitted effect of over 55% in size; further: potency means the concentration at half of the fitted maximal effect
# Procedure, shortened: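 In this qHTS format, lymphoblastoid cells in complete medium receive test compound for a day at 37 C before ATP content is quantified by luciferase luminescence. Reported AC50 figures come from standard Hill-equation curve fitting.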
# [5] = Cell Viability - LYMP2-019 (AID 973); further: nearly all actives have a fitted effect of over 55% in size; further: potency means the concentration at half of the fitted maximal effect
# Procedure, shortened: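 AC50 values come from Hill-equation modelling of qHTS concentration-response curves, where viability is measured as luciferase-based ATP luminescence in the lymphoblastoid line after 24 hr compound exposure in complete culture medium.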
# [6] = Cell Viability - LYMP2-021 (AID 974); further: potency means the concentration at half of the fitted maximal effect
# Procedure, shortened: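 In qHTS format, compounds are tested against 2500 lymphoblastoid cells per well for 24 h; viable cell number is inferred from ATP-driven luciferase light, and Hill-equation fitting yields AC50 values.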
# [7] = Cell Viability - LYMP2-023 (AID 975); further: nearly all actives have a fitted effect of over 55% in size; further: potency means the concentration at half of the fitted maximal effect
# Procedure, shortened: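 In this qHTS, ATP-based luciferase luminescence (CellTiter-Glo) is quantified in human lymphoblastoid cells after 24 hr compound treatment at 37 C; tetraoctylammonium bromide serves as positive control. Concentration-response curves are Hill-fitted to give AC50.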
# [8] = Cell Viability - LYMP2-002 (AID 977);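 further: compound exposure lasted 24 h at 37 °C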; further: potency means the concentration at half of the fitted maximal effect
# Procedure, shortened: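 In this qHTS viability screen, 2500 human lymphoblastoid cells per well receive compound for 24 hr at 37 C, and luciferase-based ATP luminescence gives the viability signal. Tetraoctylammonium bromide serves as positive control.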
# [9] = Cell Viability - LYMP2-006 (AID 978); further: nearly all actives have a fitted effect of over 60% in size; further: potency means the concentration at half of the fitted maximal effect
# Procedure, shortened: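 Human lymphoblastoid cells, 2500 per well, were preincubated 5 hr at 37 C, then exposed to compounds for 24 hr at 37 C in complete medium. Viability was read as intracellular ATP by CellTiter-Glo luminescence; AC50 from Hill-equation fits of qHTS concentration-response data.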
# [10] = Cell Viability - LYMP2-007 (AID 979);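 further: cells exposed to compound for 24 h before reading; nearly all actives have a fitted effect of over 60% in size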; further: potency means the concentration at half of the fitted maximal effect
# Procedure, shortened: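 Measured via luciferase-based ATP quantitation: lymphoblastoid cells, 24 hr compound exposure at 37 C, AC50 from Hill fits.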
# [11] = Cell Viability - LYMP2-008 (AID 980); further: nearly all actives have a fitted effect of over 60% in size; further: potency means the concentration at half of the fitted maximal effect
# Procedure, shortened: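 Measured: ATP-dependent luminescence, proportional to viable cell number, in human lymphoblastoid cells treated 24 hr with compound in complete culture medium. Values are AC50s from Hill-equation modelling of qHTS titrations.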
# [12] = Cell Viability - LYMP2-012 (AID 982); further: potency means the concentration at half of the fitted maximal effect
# [13] = Cell Viability - LYMP2-014 (AID 983); further: nearly all actives have a fitted effect of over 50% in size; further: potency means the concentration at half of the fitted maximal effect
# Procedure, shortened: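 Quantitative HTS in lymphoblastoid cells: 24 hr compound exposure, then CellTiter-Glo ATP luminescence. Positive control was tetraoctylammonium bromide, 6.4pM to 92 uM.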
# [14] = Cell Viability - LYMP2-016 (AID 984); further: nearly all actives have a fitted effect of over 55% in size; further: potency means the concentration at half of the fitted maximal effect
# Procedure, shortened: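 Human lymphoblastoid cells (LYMP2-016), 2500/well in complete medium, preincubated 5 hr at 37 C, then compound-treated 24 hr at 37 C. Intracellular ATP read by CellTiter-Glo luminescence after 30 min at room temperature; AC50 from Hill-equation concentration-response fits.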
# [15] = Cell Viability - LYMP2-018 (AID 985); further: nearly all actives have a fitted effect of over 50% in size; further: potency means the concentration at half of the fitted maximal effect
# Procedure, shortened: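 In this qHTS viability assay, cells are treated for 24 hr and cellular ATP is quantified by luciferase-based luminescence, with tetraoctylammonium bromide as positive control.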
# [16] = Cell Viability - LYMP2-020 (AID 986); further: nearly all actives have a fitted effect of over 55% in size; further: potency means the concentration at half of the fitted maximal effect
# Procedure, shortened: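 Cells at 2500 per well receive a 24 hr compound exposure at 37 C. Viability is measured as ATP-dependent luciferase luminescence, with AC50 modeled from qHTS concentration-response curves.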
# [17] = Cell Viability - LYMP2-022 (AID 987); further: nearly all actives have a fitted effect of over 55% in size; further: potency means the concentration at half of the fitted maximal effect
# Procedure, shortened: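 In this qHTS cytotoxicity screen, compound titrations were incubated 24 hr at 37 C with human lymphoblastoid cells in complete medium. Luciferase-based ATP luminescence provided the viability signal.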
# [18] = Cell Viability - LYMP2-024 (AID 988); further: nearly all actives have a fitted effect of over 60% in size; further: potency means the concentration at half of the fitted maximal effect
# Procedure, shortened: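 Cells at 2500 per well received compound for 24 hr after a 5 hr settling period. Viability was scored by CellTiter-Glo luminescence, with AC50 from Hill fits.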
# [19] = Cell Viability - LYMP2-026 (AID 989); further: nearly all actives have a fitted effect of over 50% in size; further: potency means the concentration at half of the fitted maximal effect
# Procedure, shortened: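 Acute toxicity screen in complete culture medium, with 24 hr compound exposure at 37 C. Viability read as cellular ATP via luciferase reaction, with tetraoctylammonium bromide (6.4pM to 92 uM) as positive control.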
# [20] = Cell Viability - LYMP2-025 (AID 976); further: series mostly up to about 92 µM
# Procedure, shortened: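 Luminescent ATP readout after 24 hr treatment of a human lymphoblastoid line (LYMP2-025, 2500 cells/well, 37 C). Reagent developed 30 min at room temperature; AC50 fitted with the Hill equation.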
Structure (SMILES),Potency [1],Potency [2],Potency [3],Potency [4],Potency [5],Potency [6],Potency [7],Potency [8],Potency [9],Potency [10],Potency [11],Potency [12],Potency [13],Potency [14],Potency [15],Potency [16],Potency [17],Potency [18],Potency [19],Potency [20]
Nc1ccc(O)cc1,39.8 µM (active),50.1 µM (active),31.6 µM (active),39.8 µM (active),39.8 µM (active),31.6 µM (active),50.1 µM (active),39.8 µM (active),50.1 µM (active),31.6 µM (active),39.8 µM (active),31.6 µM (active),39.8 µM (active),50.1 µM (active),39.8 µM (active),31.6 µM (active),25.1 µM (active),25.1 µM (active),50.1 µM (active),–
OCc1c[nH]c2ccccc12,inactive,inactive,inactive,inactive,inactive,inactive,inactive,inactive,inactive,inactive,inactive,inactive,inactive,inactive,inactive,inactive,inactive,inactive,inactive,inactive
COc1cc(C=O)ccc1O,inactive,inactive,inactive,inactive,inactive,inactive,inactive,inactive,inactive,inactive,inactive,inactive,inactive,inactive,inactive,inactive,inactive,inactive,inactive,inactive
Oc1ccccc1,inactive,inactive,inactive,inactive,inactive,inactive,inactive,inactive,inactive,inactive,inactive,inactive,inactive,inactive,inactive,inactive,inactive,inactive,inactive,inactive
CCCC(=O)c1cc(O)c(O)cc1O,inactive,inactive,inactive,–,inactive,inactive,inactive,inactive,inactive,–,inactive,inactive,inactive,inactive,inactive,inactive,inactive,–,inactive,inactive
Brc1ccccc1-c1ccccc1,inactive,inactive,inactive,inactive,inactive,inactive,inactive,inactive,inactive,inactive,inactive,inactive,inactive,inactive,inactive,inactive,inactive,inactive,inactive,inactive
c1ccc2occc2c1,inactive,inactive,inactive,inactive,inactive,inactive,inactive,inactive,inactive,inactive,inactive,inactive,inactive,inactive,inactive,inactive,inactive,inactive,inactive,inactive
O=C(NO)c1ccccc1,inactive,inactive,inactive,inactive,inactive,inactive,inactive,inactive,inactive,inactive,inactive,inactive,inactive,inactive,inactive,inactive,inactive,inactive,inactive,inactive
CC(=O)OC/C=C(C)/C=C/C=C(C)/C=C/C1=C(C)CCCC1(C)C,–,–,50.1 µM (active),50.1 µM (active),–,–,–,–,–,–,–,50.1 µM (active),–,–,–,–,50.1 µM (active),39.8 µM (active),–,inactive
Cc1cc(C(C)(C)C)c(O)c(C(C)(C)C)c1,inactive,inactive,inactive,inactive,inactive,inactive,inactive,inactive,inactive,inactive,inactive,inactive,inactive,inactive,inactive,inactive,inactive,inactive,inactive,inactive
CC(C)C(C)(C)C(C)(C)C(C)(C)S,inactive,inactive,inactive,inactive,inactive,inactive,inactive,inactive,inactive,inactive,inactive,inactive,inactive,inactive,inactive,inactive,inactive,inactive,inactive,inactive
